# The full list was thinned out, with hits kept by preference.
# ST2 inh – IL1RL1 inhibition; Q01638; AlphaLISA ST2-Fc/biotin-IL-33 interaction, 1 h; inhibition, % for hits at 17 µM; 78,000 compounds, 2.3% hits; in the data active = inhibition above about 30%
# Target sequence (Q01638 whole entry, looked up): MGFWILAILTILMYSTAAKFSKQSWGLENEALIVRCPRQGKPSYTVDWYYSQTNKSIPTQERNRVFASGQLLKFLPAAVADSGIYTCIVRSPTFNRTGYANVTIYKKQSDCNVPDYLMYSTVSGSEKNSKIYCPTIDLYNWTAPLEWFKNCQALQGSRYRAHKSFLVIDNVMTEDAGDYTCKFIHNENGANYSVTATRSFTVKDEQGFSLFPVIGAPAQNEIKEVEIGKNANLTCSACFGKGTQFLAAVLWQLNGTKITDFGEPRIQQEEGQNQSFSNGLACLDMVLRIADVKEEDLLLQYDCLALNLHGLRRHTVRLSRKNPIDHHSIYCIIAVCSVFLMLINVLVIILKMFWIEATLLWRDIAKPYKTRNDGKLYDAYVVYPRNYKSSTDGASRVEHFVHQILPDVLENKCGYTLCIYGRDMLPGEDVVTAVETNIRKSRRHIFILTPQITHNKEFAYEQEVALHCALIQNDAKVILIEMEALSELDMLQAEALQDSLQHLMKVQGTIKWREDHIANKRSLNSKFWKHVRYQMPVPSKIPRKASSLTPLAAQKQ
# * hit, by the source's call; i = inactive; ! = not confirmed by another sample.
SMILES,ST2 inh
COc1ccccc1/C=C(\C#N)c1nc(-c2cccc([N+](=O)[O-])c2)cs1,i
CN1/C(=C\C(=O)c2ccc([N+](=O)[O-])cc2)C(C)(C)c2ccccc21,36%*
CCOc1ccc(N2CC(C(=O)Nc3ccccc3OCC)CC2=O)cc1 (stereo not drawn),i
Cc1cccc(NC(=O)CCC2CCN(S(=O)(=O)c3ccc(C)s3)CC2)c1,i
O=C(N[C@H]1CCN2C(=O)[C@@H](Cc3c[nH]c4ccccc34)NC(=O)[C@H]12)c1ccccc1,79%*
COCc1ccc(CN2CCCC(N(C)CCc3ccc(OC)c(OC)c3)C2)o1 (stereo not drawn),i
Cc1ccc(S(=O)(=O)/C=C/C#N)cc1,i
COc1ccc2[nH]c3c(c2c1)CCNC3=O,i
COc1cc(C2CC(=O)N(CC(=O)N3CCCCC3)c3ccccc3S2)cc(OC)c1OC (stereo not drawn),i
O=C(NCc1cccs1)c1ccc(NC(=O)C2CCCO2)cc1 (stereo not drawn),i
N#Cc1c(NC(=O)COc2cccc3ccccc23)sc2c1CCCC2,i
C=C(C)CN(CC)Cc1cc(OC)c(OC)c(OC)c1,i
CCn1cnc2cc(NCc3ccc(OC)c(OC)c3)ccc21,i
Cc1ccc(Cl)cc1NS(=O)(=O)c1cccc2c1C(=O)c1ccccc1C2=O,44%*
CCOC(=O)c1c(NC(C)=O)sc2c1CCN(Cc1ccccc1)C2,i
CCOc1ccc(CNS(=O)(=O)c2ccc3[nH]c(=O)sc3c2)cc1,i
CCc1ccccc1NC(=O)c1ccc([N+](=O)[O-])cc1,i
CC(=O)N1C(=O)C(=O)c2ccccc21,i
Cc1cc(N2N=C(c3ccccc3)CC2=O)nc(-c2ccccc2O)n1,31%*
CCN1C(=Nc2cccnc2)SCC1(O)c1ccccc1 (stereo not drawn),33%*
COc1ccc(C(=O)N2CCCCCC2)cc1OC,i
COc1ccc(-n2c(=O)[nH]cc(C(=O)Nc3ccc4c(c3)OCO4)c2=O)cc1,i
O=C(CSc1nc2c(c(=O)n1-c1ccccc1)SCC2)NCc1ccccc1,i
COCCN(Cc1nc(C2CC2)no1)C(C)C,i
CC(C)Oc1ccc(NC(=O)c2ccc([N+](=O)[O-])cc2Cl)cc1,i
SMILES,ST2 inh
Cc1cccc(N2C(=O)c3ccc(-c4nnc(-c5ccccc5)o4)cc3C2=O)c1,i
O=C1CCc2cc(S(=O)(=O)N3CCc4ccccc4C3)ccc2N1,i
O=C(Nc1cccc(NC(=O)c2ccccc2Cl)c1)c1cccc([N+](=O)[O-])c1,i
CC1CCN(CCCNC(=O)c2cc(=O)[nH]c3ccc(S(=O)(=O)N4CCCC4)cc23)CC1,i
COc1ccccc1OC1CN(C(=O)C=C(C)C)C1,i
COc1ccc(-c2csc(=Nc3ccccc3)n2CCO)cc1,38%*
Cc1cccc(-c2noc([C@@H]3C[C@@H](O)CN3Cc3cccs3)n2)c1,i
COc1ccc(-c2c3c(=O)n(C)c(=O)n(C)c3cn2Cc2ccccc2)cc1,i
N#CC1=C(N)Oc2cc(N)ccc2C1c1cccc(Cl)c1Cl (stereo not drawn),i
COc1ccc(C(=O)Nc2c(C)ccc3nsnc23)cc1OC,i
Cc1ccc(S(=O)(=O)ON=C2C=CC(=O)C=C2)cc1,47%*
COc1cc(OC)cc(C(=O)OCc2nc3ccccc3s2)c1,i
O=C(NCCC(c1ccccc1)c1ccccc1)C1CC12CCN(C(=O)c1ccc[n+]([O-])c1)CC2 (stereo not drawn),34%*
CCCS(=O)(=O)N1CCC2(CCCN(CCC3CCCCC3)C2=O)C1 (stereo not drawn),i
CCOC(=O)c1c(NC(=O)c2ccc(Cl)s2)sc2c1CCN(C)C2,i
Cc1ccc(N2C(=O)C3C4C=CC(C4)C3(C)C2=O)c(C)c1 (stereo not drawn),i
COC(=O)c1c[nH]n2c(NC3CCCCC3)c(-c3cccs3)nc12,32%*
COc1ccc(NC(=O)c2ccc([N+](=O)[O-])cc2)c(OC)c1,i
CC(=O)Nc1ccc(S(=O)(=O)Nc2ccc(C(F)(F)F)cc2[N+](=O)[O-])cc1,i
CCN(CC1CCCN(CCc2cccc(OC)c2)C1)C(=O)Cn1ccnc1 (stereo not drawn),i
COc1cc(NC(=O)N[C@H]2CO[C@H]3[C@@H]2OC[C@@H]3Nc2nccc(-c3cccs3)n2)cc(OC)c1,i
COc1ccc(/C=C(\C#N)c2nc(-c3cccc([N+](=O)[O-])c3)cs2)cc1O,35%*
Cc1cc(Cl)ccc1-c1ccc(C=O)o1,i
CC(C)NC(=O)CSc1nc(-c2ccco2)nc2cc(=O)[nH]n12,i
CCN(C)c1ccc(/C=C2/C(=O)N(c3ccc(Cl)c(Cl)c3)N=C2C)cc1,30%*
CCCCNC(=O)C1c2cc(OC)c(OC)cc2C(=O)N(C)C1c1ccccc1F (stereo not drawn),i
Cc1cc(C)c([N+](=O)[O-])cc1-c1ccc(C=C2C(=O)NC(=O)NC2=O)o1,36%*
CC(C)NC(=O)Cc1c(C(=O)O)[nH]c2ccc(Cl)cc12,i
O=C(Nc1ccc(O)cc1)c1ccc(Oc2cccc(C(=O)Nc3ccc(O)cc3)c2)cc1,i
